# A number with no mark means an inactive call.
# Compound: C#CCNC(=O)CCSSCCC(=O)NCCc1ccc(C=O)c(C=O)c1
# Experiment: lysine labeling ratio R10:1 (500 µM / 50 µM probe), SILAC-ABPP in living cells; higher = lower intrinsic lysine reactivity toward the probe, active = 2 or less
# Conditions: HeLa; probe concentrations 500 vs 50 µM
# Summary of the method: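 R, given per lysine, is the filtered median high-probe/low-probe MS1 peptide ratio, with the median then taken across forward and reverse replicates. Cells were living SILAC light and heavy HeLa cells in PBS at room temperature, labelled with 50 µM or 500 µM of an alkyne-tagged, disulfide-linked lysine probe. The ceiling applied is 20.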
# Sequence of UniProt Q15149 (Q15149 whole entry): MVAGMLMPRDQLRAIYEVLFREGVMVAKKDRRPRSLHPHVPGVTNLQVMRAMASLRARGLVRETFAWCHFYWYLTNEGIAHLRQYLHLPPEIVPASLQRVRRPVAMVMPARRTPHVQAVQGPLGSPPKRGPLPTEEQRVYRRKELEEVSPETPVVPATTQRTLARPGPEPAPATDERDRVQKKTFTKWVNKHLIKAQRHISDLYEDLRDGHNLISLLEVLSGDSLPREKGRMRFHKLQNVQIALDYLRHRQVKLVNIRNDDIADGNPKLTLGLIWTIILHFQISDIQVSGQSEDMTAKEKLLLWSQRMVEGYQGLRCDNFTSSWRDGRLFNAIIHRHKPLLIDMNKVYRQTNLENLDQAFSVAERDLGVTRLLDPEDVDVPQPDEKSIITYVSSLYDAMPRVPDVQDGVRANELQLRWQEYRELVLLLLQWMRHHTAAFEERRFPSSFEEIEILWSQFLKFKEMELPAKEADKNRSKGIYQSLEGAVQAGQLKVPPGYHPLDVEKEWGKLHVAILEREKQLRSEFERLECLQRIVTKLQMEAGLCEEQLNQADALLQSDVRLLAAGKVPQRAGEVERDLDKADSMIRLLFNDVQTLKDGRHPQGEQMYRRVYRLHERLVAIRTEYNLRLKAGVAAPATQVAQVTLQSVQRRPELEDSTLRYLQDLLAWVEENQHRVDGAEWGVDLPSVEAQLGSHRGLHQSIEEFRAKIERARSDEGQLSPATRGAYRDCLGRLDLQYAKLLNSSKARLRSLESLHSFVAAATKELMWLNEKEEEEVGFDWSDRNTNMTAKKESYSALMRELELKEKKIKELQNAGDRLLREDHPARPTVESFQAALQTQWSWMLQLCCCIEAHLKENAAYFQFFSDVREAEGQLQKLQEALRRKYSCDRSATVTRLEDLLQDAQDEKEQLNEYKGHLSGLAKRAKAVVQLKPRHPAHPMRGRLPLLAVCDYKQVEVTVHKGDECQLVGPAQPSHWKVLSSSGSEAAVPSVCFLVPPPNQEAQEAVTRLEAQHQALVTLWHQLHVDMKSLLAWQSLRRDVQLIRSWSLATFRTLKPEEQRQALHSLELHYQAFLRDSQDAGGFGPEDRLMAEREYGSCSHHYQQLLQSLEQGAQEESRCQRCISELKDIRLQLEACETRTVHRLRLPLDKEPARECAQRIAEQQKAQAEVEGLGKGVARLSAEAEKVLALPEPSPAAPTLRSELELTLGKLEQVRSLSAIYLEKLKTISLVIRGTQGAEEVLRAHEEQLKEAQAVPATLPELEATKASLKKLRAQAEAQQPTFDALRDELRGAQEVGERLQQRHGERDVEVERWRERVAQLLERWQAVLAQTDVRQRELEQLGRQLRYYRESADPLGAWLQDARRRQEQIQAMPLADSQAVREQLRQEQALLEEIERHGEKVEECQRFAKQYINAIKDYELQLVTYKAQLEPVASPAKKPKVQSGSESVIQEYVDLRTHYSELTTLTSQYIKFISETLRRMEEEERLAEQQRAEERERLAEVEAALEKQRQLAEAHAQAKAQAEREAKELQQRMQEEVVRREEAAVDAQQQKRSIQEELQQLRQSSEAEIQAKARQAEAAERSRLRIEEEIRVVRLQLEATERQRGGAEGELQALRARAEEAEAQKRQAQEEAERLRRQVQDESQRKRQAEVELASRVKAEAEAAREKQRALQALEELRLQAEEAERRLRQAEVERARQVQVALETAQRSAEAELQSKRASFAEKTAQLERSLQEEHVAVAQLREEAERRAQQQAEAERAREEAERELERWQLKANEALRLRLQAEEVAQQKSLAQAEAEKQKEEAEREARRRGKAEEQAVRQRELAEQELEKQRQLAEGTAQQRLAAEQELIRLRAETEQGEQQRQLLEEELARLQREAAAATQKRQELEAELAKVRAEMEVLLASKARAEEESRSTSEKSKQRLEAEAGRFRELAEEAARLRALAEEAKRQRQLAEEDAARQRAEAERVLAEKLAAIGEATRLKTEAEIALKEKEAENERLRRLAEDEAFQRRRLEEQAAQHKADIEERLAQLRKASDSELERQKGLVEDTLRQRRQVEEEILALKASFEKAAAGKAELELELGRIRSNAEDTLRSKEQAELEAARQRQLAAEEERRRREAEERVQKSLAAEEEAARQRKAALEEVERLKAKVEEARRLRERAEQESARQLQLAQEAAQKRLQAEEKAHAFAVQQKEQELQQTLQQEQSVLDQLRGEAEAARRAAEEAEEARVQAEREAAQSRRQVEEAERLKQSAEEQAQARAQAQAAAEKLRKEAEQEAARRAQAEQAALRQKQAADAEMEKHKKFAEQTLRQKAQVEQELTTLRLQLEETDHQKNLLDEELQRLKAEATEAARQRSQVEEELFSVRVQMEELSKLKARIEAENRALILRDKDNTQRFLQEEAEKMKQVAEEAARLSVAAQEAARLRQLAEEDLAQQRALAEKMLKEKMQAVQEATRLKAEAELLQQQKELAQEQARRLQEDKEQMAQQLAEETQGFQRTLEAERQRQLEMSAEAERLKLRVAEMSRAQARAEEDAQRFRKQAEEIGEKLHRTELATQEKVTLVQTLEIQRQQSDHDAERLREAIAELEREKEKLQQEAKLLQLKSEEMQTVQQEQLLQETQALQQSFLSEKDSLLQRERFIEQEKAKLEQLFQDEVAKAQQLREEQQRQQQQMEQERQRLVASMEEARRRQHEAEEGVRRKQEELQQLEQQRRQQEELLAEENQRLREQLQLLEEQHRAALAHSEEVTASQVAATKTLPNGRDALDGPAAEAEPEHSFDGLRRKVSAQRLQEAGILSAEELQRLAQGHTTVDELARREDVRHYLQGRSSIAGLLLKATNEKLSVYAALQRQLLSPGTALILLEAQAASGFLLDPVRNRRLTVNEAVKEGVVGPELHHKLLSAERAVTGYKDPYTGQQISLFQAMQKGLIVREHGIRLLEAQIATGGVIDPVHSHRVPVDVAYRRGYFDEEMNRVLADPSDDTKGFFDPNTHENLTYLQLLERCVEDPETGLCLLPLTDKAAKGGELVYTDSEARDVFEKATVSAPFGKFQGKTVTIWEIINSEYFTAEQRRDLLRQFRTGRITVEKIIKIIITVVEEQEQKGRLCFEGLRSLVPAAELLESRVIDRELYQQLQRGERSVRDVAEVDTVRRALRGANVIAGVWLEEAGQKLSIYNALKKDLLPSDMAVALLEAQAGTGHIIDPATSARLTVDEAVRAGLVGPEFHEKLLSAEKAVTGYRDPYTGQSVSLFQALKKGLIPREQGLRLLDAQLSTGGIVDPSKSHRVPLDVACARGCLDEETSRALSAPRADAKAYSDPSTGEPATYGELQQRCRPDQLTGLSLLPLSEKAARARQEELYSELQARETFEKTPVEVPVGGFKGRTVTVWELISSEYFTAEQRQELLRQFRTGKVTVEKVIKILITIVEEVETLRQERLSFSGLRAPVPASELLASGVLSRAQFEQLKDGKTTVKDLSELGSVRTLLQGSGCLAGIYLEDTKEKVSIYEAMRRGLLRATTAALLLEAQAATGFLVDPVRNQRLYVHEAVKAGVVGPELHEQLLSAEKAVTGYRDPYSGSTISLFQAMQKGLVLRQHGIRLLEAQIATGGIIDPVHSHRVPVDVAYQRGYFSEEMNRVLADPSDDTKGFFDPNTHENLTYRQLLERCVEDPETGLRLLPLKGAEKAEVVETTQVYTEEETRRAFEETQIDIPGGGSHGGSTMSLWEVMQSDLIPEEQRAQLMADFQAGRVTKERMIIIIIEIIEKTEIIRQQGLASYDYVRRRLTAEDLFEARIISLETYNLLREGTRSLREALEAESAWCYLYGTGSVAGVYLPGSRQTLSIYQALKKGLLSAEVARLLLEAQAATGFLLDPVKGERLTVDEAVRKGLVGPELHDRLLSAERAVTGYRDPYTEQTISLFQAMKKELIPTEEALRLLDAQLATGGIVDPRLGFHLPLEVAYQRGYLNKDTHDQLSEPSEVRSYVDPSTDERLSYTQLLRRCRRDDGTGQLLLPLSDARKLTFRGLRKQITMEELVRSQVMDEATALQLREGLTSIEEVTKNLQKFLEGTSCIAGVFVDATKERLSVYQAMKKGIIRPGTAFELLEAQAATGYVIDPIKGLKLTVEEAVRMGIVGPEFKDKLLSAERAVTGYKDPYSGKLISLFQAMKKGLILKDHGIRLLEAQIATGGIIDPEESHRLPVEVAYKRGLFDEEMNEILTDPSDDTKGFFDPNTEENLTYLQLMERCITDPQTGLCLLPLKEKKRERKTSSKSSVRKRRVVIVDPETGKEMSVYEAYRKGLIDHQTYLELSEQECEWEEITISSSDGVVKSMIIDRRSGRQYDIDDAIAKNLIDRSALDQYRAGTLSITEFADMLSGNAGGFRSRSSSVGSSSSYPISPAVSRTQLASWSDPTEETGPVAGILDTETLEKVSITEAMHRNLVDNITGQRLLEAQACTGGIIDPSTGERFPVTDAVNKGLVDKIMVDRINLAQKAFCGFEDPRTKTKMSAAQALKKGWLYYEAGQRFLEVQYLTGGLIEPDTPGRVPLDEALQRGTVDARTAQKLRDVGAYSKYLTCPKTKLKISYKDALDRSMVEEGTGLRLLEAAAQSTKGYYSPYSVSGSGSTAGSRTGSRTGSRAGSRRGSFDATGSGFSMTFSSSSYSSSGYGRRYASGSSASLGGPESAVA
# Sequence of UniProt P30533 (P30533 whole entry): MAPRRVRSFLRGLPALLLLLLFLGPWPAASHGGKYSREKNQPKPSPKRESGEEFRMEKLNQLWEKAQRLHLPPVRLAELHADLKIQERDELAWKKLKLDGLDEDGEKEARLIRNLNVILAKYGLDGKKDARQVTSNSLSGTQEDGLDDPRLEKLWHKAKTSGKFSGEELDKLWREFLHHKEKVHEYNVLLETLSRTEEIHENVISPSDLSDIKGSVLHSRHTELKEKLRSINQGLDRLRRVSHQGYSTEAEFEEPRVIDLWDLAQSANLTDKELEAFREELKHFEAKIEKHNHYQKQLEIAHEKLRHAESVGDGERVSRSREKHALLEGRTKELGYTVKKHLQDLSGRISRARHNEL
row,Target,lysine labeling ratio R10:1
1,ADGRG2 (lysine site: K592) (UniProt Q8IZP9),2.37
2,UniProt Q8WXI7 (lysine site: K12605),3.8
3,FSCN1 (lysine site: K220) (UniProt Q16658),4.2
4,UniProt P21589 (lysine site: K433),3.8
5,IGF2R (lysine site: K393) (UniProt P11717),3.23
6,UniProt Q7L592 (lysine site: K72),0.87 (active)
7,EGFR (lysine site: K487) (UniProt P00533),1.61 (active)
8,UniProt P61978 (lysine site: K198),1.88 (active)
9,STMN1 (lysine site: K126) (UniProt P16949),2.8
10,ASPH (lysine site: K588) (UniProt Q12797),1.1 (active)
11,UniProt P55072 (lysine site: K658),6.64
12,IGF1R (lysine site: K709) (UniProt P08069),4.79
13,ENG (lysine site: K556) (UniProt P17813),2.03
14,EEF2 (lysine site: K439) (UniProt P13639),1.76 (active)
15,HSP90AB1 (lysine site: K624) (UniProt P08238),7.02
16,XRCC6 (lysine site: K189) (UniProt P12956),4
17,CACNA2D1 (lysine site: K146) (UniProt P54289),5.1
18,EPRS (lysine site: K328) (UniProt P07814),1.73 (active)
19,KRT18 (lysine site: K426) (UniProt P05783),9.55
20,EPCAM (lysine site: K160) (UniProt P16422),2.33

row,Target,lysine labeling ratio R10:1
1,UniProt Q6NZI2 (lysine site: K122),5.32
2,THBS1 (lysine site: K300) (UniProt P07996),2.22
3,RPS3A (lysine site: K56) (UniProt P61247),1.81 (active)
4,UniProt P15941 (lysine site: K1125),3
5,MSN (lysine site: K3) (UniProt P26038),8.6
6,ACTN4 (lysine site: K632) (UniProt O43707),4.35
7,UniProt Q29980 (lysine site: K196),4.62
8,UniProt Q15149 (lysine site: K4270),0.968 (active)
9,LRPAP1 (lysine site: K323) (UniProt P30533),2.24
10,RPL28 (lysine site: K19) (UniProt P46779),0.79 (active)
11,UniProt Q9UHN6 (lysine site: K1182),6.32
12,SEMA3C (lysine site: K163) (UniProt Q99985),3.6
13,LTF (lysine site: K476) (UniProt P02788),0.862 (active)
14,UniProt Q15149 (lysine site: K4027),2.34
15,TLN1 (lysine site: K357) (UniProt Q9Y490),1.16 (active)
16,HSPA9 (lysine site: K206) (UniProt P38646),2.48
17,CACNA2D1 (lysine site: K88) (UniProt P54289),1.78 (active)
18,UniProt Q12884 (lysine site: K591),1.95 (active)
19,UniProt P60842 (lysine site: K238),1.54 (active)
20,UniProt Q15149 (lysine site: K2277),0.748 (active)

# Reference: the supplement of paper PMC11001985
